# Assay outcomes as filed in PubChem.
# Shown are actives, neighbours in structure and some others; about 0.97% of the full set was active somewhere.
# A1 inh: inhibitors of the anti-apoptotic protein A1, read as caspase activation | MEF A1-2A-BIM cells, Caspase-Glo 3/7 luminescence, 3 h; percent of clofoctol response, vehicle zero | caspase activation, % (test concentration not listed) | actives 0.066% (n = 330,000) | AID 2462;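 active = over half of replicate activation scores above 10%, or exactly half above 10 with the replicate mean above 10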
# NOD2-RIPK2 inh: inhibitors of human NOD2-RIPK2 interaction; actives 0.38% (n = 360,000); CHO BLA complementation NOD2-RIPK2, CCF4 ratio; inhibition, % at 4.98 µM; AID 624267; O43353; in the data active = inhibition above about 21%;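 note: 0% = vehicle only and 100% = reference blocker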
# TLR9-MyD88 block: TLR9-MyD88 interaction inhibition; actives 0.21% (n = 340,000); CHO BLA complementation TLR9-MyD88, CCF4 FRET ratio; inhibition, % at 4.98 µM; Q9NR96+Q99836;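 active = inhibition above the mean over all tested compounds plus 3 SD, cut at about 21% in these data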;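 note: 0% = DMSO only wells and 100% = clavulanate BLA inhibitor control wells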
# Beta2AR agonist: activates human beta-2 adrenergic receptor causing internalization | P07550 | Am2.2-beta2AR cells, FAP receptor internalization, flow cytometry | response, % (test concentration not listed) | actives 0.43% (n = 340,000) | AID 504454;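 active = response above a set limit, near 3 SD of response in nonfluorescent compounds, cut at about 42% in these data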
# TLR4-MyD88 BLA: blocks binding of human TLR4 to MyD88; O00206+Q99836; HeLa CL3-4 TLR4/MyD88 BLA complementation, FRET ratio; inhibition, % at 8.4 µM; actives 0.18% (n = 200,000); in the data active = inhibition above about 25%;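 note: 0% = vehicle and 100% = reference inhibitor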
# NTR1 agonist: agonists of human neurotensin receptor NTR1; P30989; NTR1-U2OS beta-arrestin-GFP spot imaging, agonist mode; activation, % at 20 µM; actives 0.17% (n = 330,000);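 active = activation at or above 40% of the spot to cytoplasm intensity ratio, with at least 20 cells analyzed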;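 note: 0% = DMSO without peptide and 100% = 100 nM NTR1 peptide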
# Target sequence (P30989 whole entry, looked up): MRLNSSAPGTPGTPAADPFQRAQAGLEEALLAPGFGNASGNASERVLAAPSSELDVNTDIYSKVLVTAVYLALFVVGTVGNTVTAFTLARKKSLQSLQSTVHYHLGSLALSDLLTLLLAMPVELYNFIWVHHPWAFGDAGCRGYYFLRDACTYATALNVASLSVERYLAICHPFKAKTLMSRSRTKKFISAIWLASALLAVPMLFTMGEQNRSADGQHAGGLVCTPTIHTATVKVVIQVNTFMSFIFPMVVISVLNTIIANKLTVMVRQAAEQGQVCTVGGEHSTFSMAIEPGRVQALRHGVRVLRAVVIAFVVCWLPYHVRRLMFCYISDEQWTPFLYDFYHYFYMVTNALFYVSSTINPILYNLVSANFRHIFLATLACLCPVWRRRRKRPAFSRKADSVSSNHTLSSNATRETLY
# NTR1 ag confirm: confirmation of agonists of human NTR1 | actives 38% (n = 480) | activation, % at 20 µM | shares compounds with NTR1 agonist | NTR1-U2OS beta-arrestin-GFP translocation imaging;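 active = mean activation at 20 µM of at least 40%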;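 note: 0% = DMSO without peptide and 100% = 100 nM NTR1 peptide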
# Active calls of the source: *; nt = not tested or not shown.
SMILES,A1 inh,NOD2-RIPK2 inh,TLR9-MyD88 block,Beta2AR agonist,TLR4-MyD88 BLA,NTR1 agonist,NTR1 ag confirm
O=C(NCc1ccccc1C(F)(F)F)c1cccc2c1C(=O)c1ccc(N3CCOCC3)cc1S2(=O)=O,1,-1,4,18,nt,1,nt
Cc1ccc(C(=O)Nc2nnc(NC(=S)Nc3ccccc3)s2)cc1,1,-9,7,11,-3,73*,58*
COc1ccc(-c2nn(-c3ccccc3)cc2C2CC(c3cccs3)=NN2C(=O)CCCC(=O)O)cc1 (stereo not given),0,-4,-8,-5,-4,2,nt
CCN1CCN(CCCNC(=O)c2ccc(/C=C3/Sc4ccccc4N(Cc4ccccc4F)C3=O)cc2)CC1,0,18,10,47*,4,41*,7
Cc1cccc(NC(=O)c2nc[nH]c2C(=O)N[C@@H](C)c2ccccc2)c1,0,-9,-3,0,nt,50*,38
O=C(CN(c1cccc(C(F)(F)F)c1)S(=O)(=O)c1ccc(Cl)c([N+](=O)[O-])c1)NCc1ccccc1,0,-12,-3,-1,14,43*,0
NC(=S)N/N=C/c1ccccc1OCCSc1ccc(Cl)cc1,0,4,-1,11,-10,43*,27
Fc1ccccc1N1CCN(Cc2nc(-c3ccccc3)no2)CC1,0,1,3,-1,-9,1,nt
CS(=O)(=O)c1nc(-c2ccc(Br)cc2)cc(-c2ccccc2)c1C#N,-1,-9,-10,30,4,15,nt
Cc1ccc(CN2CCC(c3cc(-c4ccc(Cl)cc4)n[nH]3)CC2)cc1,-1,12,7,-5,nt,61*,6
Oc1cccc(-c2nc3c4c(ncn3n2)-c2ccccc2CC42CCCC2)c1,1,-2,3,9,8,44*,34
Cc1ccccc1Cn1nnc(-c2ccc3c(c2)OCO3)n1,0,-8,-3,-5,0,3,nt
Cc1cccc(C)c1NC(=O)C(NC(=O)c1ccccn1)c1ccccc1[N+](=O)[O-] (stereo not given),0,3,6,3,8,-1,nt
Cc1c(CN2CCC(CO)(CCOc3ccccc3)CC2)[nH]c2c(Cl)cccc12,0,0,-2,5,14,67*,34
CCc1nc2ccc(C(=O)Nc3ccc4c(c3)OCC(=O)N4)cn2c1N(C)C(=O)Cc1ccccc1,nt,-6,nt,nt,nt,nt,nt
Cc1ccccc1OCc1nc2ccccc2c(=O)n1/N=C/c1cn[nH]c1-c1ccc(Br)cc1,0,-6,-15,14,-20,24,nt
CCCCCC(=O)Nc1cccc(C2=NOC3(C2)C[C@H](C(N)=O)N(C(=O)COc2ccc(Cl)cc2)C3)c1 (stereo not given in full),0,-6,-1,-5,nt,42*,5
COc1ccc(C=C2C(=O)OC(C)(C)OC2=O)cc1OC,0,-5,-2,-8,nt,0,nt
O=C(NCCc1ccccc1)C(c1cccs1)N(C(=O)CCl)c1ccc(Cl)cc1 (stereo not given),3,15,6,-59,18,70*,61*
O=C(/C=C/c1cccnc1)c1ccc(F)c(F)c1,-1,1,-6,2,nt,61*,69*
CC(=O)N1CCCc2cc(S(=O)(=O)N(C)CC(=O)Nc3ccccc3)ccc21,nt,3,-7,nt,nt,nt,nt
O=C1Nc2ccc(Br)cc2/C1=C/C1CC=CCC1 (stereo not given),1,8,-1,21,7,42*,9
COC(=O)c1ccc2c(=O)n(CCCCCC(=O)N3CCN(c4ccccc4)CC3)c(=O)[nH]c2c1,0,-4,5,13,-5,47*,64*
NC(=O)NCC(=O)N1CCN(S(=O)(=O)c2ccc(Cl)s2)CC1,-1,-3,-11,2,nt,0,nt
CCN1C(=O)/C(=C/N(C(C)=O)c2ccccc2)N(c2ccccc2)C1=S,0,3,-1,-28,10,42*,61*
C/C(=N\NC(=O)c1ccc(C)cc1C)c1ccc2c(c1)Nc1ccccc1S2,0,7,3,6,1,43*,33
